Assay in all cases: PBM; 200 nM protein, PBS
Common to all, as to details: dsDNA, one strand shown

Experiment [1] concerns the target T1, SIX6 (Homo sapiens, UniProt O95475 114-200, L167I).
T1 sequence: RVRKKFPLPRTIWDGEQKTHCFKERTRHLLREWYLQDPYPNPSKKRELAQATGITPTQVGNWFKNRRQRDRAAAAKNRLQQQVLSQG

Experiment [2] deals with T2, SIX6 (Homo sapiens, UniProt O95475 114-200, L143V).
T2 sequence: T1 sequence with L30V, I54L

For experiment [3], the target named is T3, SIX6 (Homo sapiens, UniProt O95475 114-200, H141N).
T3 sequence: T1 sequence with H28N, I54L

The target in experiment [4] is T4, SIX6 (Homo sapiens, UniProt O95475 114-200, T165P).
T4 sequence: T1 sequence with T52P, I54L

The target in experiment [5] is T5, SIX6 (Homo sapiens, UniProt O95475 114-200, L167M).
T5 sequence: T1 sequence with I54M

In experiment [6] the target is T6, SIX6 (Homo sapiens, UniProt O95475 114-200, L143M).
T6 sequence: T1 sequence with L30M, I54L

For experiment [7], the target named is T7, SIX6 (Homo sapiens, UniProt O95475 114-200, L143I).
T7 sequence: T1 sequence with L30I, I54L

Experiment [8] concerns the target T8, SIX6 (Homo sapiens, UniProt O95475 114-200, T165G).
T8 sequence: T1 sequence with T52G, I54L

For experiment [9], the target named is T9, SIX6 (Homo sapiens, UniProt O95475 114-200, T139Q).
T9 sequence: T1 sequence with T26Q, I54L

Experiment [10] addresses T10, SIX6 (Homo sapiens, UniProt O95475 114-200, T165A).
T10 sequence: T1 sequence with T52A, I54L

In experiment [11] the target is T11, SIX6 (Homo sapiens, UniProt O95475 114-200, L167V).
T11 sequence: T1 sequence with I54V

For experiment [12], the target named is T12, SIX6 (Homo sapiens, UniProt O95475 114-200).
T12 sequence: T1 sequence with I54L

In experiment [13] the target is T13, SIX6 (Homo sapiens, UniProt O95475 114-200, T165I).
T13 sequence: T1 sequence with T52I, I54L

Numbering of substitutions follows the chain as printed.

The values that follow come from article PMC11006913.

On to AGGTGGGC, for which the binding signal with SIX6 [1] was 8.98 upbm affinity estimate (log intensity, higher = more binding, comparable within an allelic series); in the experiment with SIX6 [2], 8.85 upbm affinity estimate (log intensity, higher = more binding, comparable within an allelic series); with SIX6 [3] it was 8.88 upbm affinity estimate (log intensity, higher = more binding, comparable within an allelic series); with SIX6 [4] it was 8.89 upbm affinity estimate (log intensity, higher = more binding, comparable within an allelic series); with SIX6 [5], 8.86 upbm affinity estimate (log intensity, higher = more binding, comparable within an allelic series); in the experiment with SIX6 [6], 8.93 upbm affinity estimate (log intensity, higher = more binding, comparable within an allelic series). Also, the binding signal in the experiment with SIX6 [7] is 8.92 upbm affinity estimate (log intensity, higher = more binding, comparable within an allelic series); with SIX6 [8] it was 8.98 upbm affinity estimate (log intensity, higher = more binding, comparable within an allelic series); with SIX6 [9], 9.06 upbm affinity estimate (log intensity, higher = more binding, comparable within an allelic series); in the experiment with SIX6 [10] it was 8.91 upbm affinity estimate (log intensity, higher = more binding, comparable within an allelic series); in the experiment with SIX6 [11], 8.91 upbm affinity estimate (log intensity, higher = more binding, comparable within an allelic series); in the experiment with SIX6 [12], 8.91 upbm affinity estimate (log intensity, higher = more binding, comparable within an allelic series). For the same sequence, in the experiment with SIX6 [13], the binding signal was 8.94 upbm affinity estimate (log intensity, higher = more binding, comparable within an allelic series).

Take ATATCCCC: the binding signal was 10.9 upbm affinity estimate (log intensity, higher = more binding, comparable within an allelic series) with SIX6 [1]; 10.3 upbm affinity estimate (log intensity, higher = more binding, comparable within an allelic series) with SIX6 [2]; 10.9 upbm affinity estimate (log intensity, higher = more binding, comparable within an allelic series) with SIX6 [3]; 9.7 upbm affinity estimate (log intensity, higher = more binding, comparable within an allelic series) with SIX6 [4]; 10.9 upbm affinity estimate (log intensity, higher = more binding, comparable within an allelic series) with SIX6 [5]; 10.9 upbm affinity estimate (log intensity, higher = more binding, comparable within an allelic series) in the experiment with SIX6 [6]. In addition, the binding signal in the experiment with SIX6 [7] was 10.3 upbm affinity estimate (log intensity, higher = more binding, comparable within an allelic series); in the experiment with SIX6 [8], 10.9 upbm affinity estimate (log intensity, higher = more binding, comparable within an allelic series); with SIX6 [9], 10.9 upbm affinity estimate (log intensity, higher = more binding, comparable within an allelic series); with SIX6 [10], 10.8 upbm affinity estimate (log intensity, higher = more binding, comparable within an allelic series); with SIX6 [11], 10.7 upbm affinity estimate (log intensity, higher = more binding, comparable within an allelic series); with SIX6 [12] it was 10.9 upbm affinity estimate (log intensity, higher = more binding, comparable within an allelic series). For the same sequence, in the experiment with SIX6 [13], the binding signal was 10.9 upbm affinity estimate (log intensity, higher = more binding, comparable within an allelic series).

Consider CCGCAGCG, for which the binding signal with SIX6 [1] was 8.92 upbm affinity estimate (log intensity, higher = more binding, comparable within an allelic series); with SIX6 [2] it was 8.95 upbm affinity estimate (log intensity, higher = more binding, comparable within an allelic series); in the experiment with SIX6 [3], 8.92 upbm affinity estimate (log intensity, higher = more binding, comparable within an allelic series); in the experiment with SIX6 [4], 9.03 upbm affinity estimate (log intensity, higher = more binding, comparable within an allelic series); in the experiment with SIX6 [5], 8.98 upbm affinity estimate (log intensity, higher = more binding, comparable within an allelic series); with SIX6 [6] it was 8.95 upbm affinity estimate (log intensity, higher = more binding, comparable within an allelic series). For the same sequence, the binding signal with SIX6 [7] is 8.96 upbm affinity estimate (log intensity, higher = more binding, comparable within an allelic series); with SIX6 [8], 8.86 upbm affinity estimate (log intensity, higher = more binding, comparable within an allelic series); with SIX6 [9] it was 8.88 upbm affinity estimate (log intensity, higher = more binding, comparable within an allelic series); in the experiment with SIX6 [10], 8.92 upbm affinity estimate (log intensity, higher = more binding, comparable within an allelic series); with SIX6 [11], 8.99 upbm affinity estimate (log intensity, higher = more binding, comparable within an allelic series); with SIX6 [12], 8.96 upbm affinity estimate (log intensity, higher = more binding, comparable within an allelic series). For the same sequence, the binding signal with SIX6 [13] is 8.92 upbm affinity estimate (log intensity, higher = more binding, comparable within an allelic series).

For ATCGATAC, the binding signal with SIX6 [1] is 11.2 upbm affinity estimate (log intensity, higher = more binding, comparable within an allelic series); in the experiment with SIX6 [2], 10.5 upbm affinity estimate (log intensity, higher = more binding, comparable within an allelic series); in the experiment with SIX6 [3], 11.2 upbm affinity estimate (log intensity, higher = more binding, comparable within an allelic series); with SIX6 [4], 9.79 upbm affinity estimate (log intensity, higher = more binding, comparable within an allelic series); with SIX6 [5] it was 10.6 upbm affinity estimate (log intensity, higher = more binding, comparable within an allelic series); in the experiment with SIX6 [6] it was 10.9 upbm affinity estimate (log intensity, higher = more binding, comparable within an allelic series). Further, the binding signal in the experiment with SIX6 [7] is 10.3 upbm affinity estimate (log intensity, higher = more binding, comparable within an allelic series); with SIX6 [8], 11.2 upbm affinity estimate (log intensity, higher = more binding, comparable within an allelic series); with SIX6 [9] it was 11.3 upbm affinity estimate (log intensity, higher = more binding, comparable within an allelic series); with SIX6 [10], 11.1 upbm affinity estimate (log intensity, higher = more binding, comparable within an allelic series); with SIX6 [11], 11 upbm affinity estimate (log intensity, higher = more binding, comparable within an allelic series); with SIX6 [12] it was 11 upbm affinity estimate (log intensity, higher = more binding, comparable within an allelic series). The binding signal in the experiment with SIX6 [13] was 11 upbm affinity estimate (log intensity, higher = more binding, comparable within an allelic series).

With AGATAGGG, the binding signal with SIX6 [1] was 10.1 upbm affinity estimate (log intensity, higher = more binding, comparable within an allelic series); with SIX6 [2] it was 9.56 upbm affinity estimate (log intensity, higher = more binding, comparable within an allelic series); with SIX6 [3], 10.1 upbm affinity estimate (log intensity, higher = more binding, comparable within an allelic series); in the experiment with SIX6 [4], 9.33 upbm affinity estimate (log intensity, higher = more binding, comparable within an allelic series); with SIX6 [7] it was 9.71 upbm affinity estimate (log intensity, higher = more binding, comparable within an allelic series); in the experiment with SIX6 [8] it was 10.3 upbm affinity estimate (log intensity, higher = more binding, comparable within an allelic series). Moreover, the binding signal with SIX6 [9] was 10.4 upbm affinity estimate (log intensity, higher = more binding, comparable within an allelic series); in the experiment with SIX6 [10], 10.1 upbm affinity estimate (log intensity, higher = more binding, comparable within an allelic series); with SIX6 [12], 10 upbm affinity estimate (log intensity, higher = more binding, comparable within an allelic series).

For TAGTATCA, the binding signal with SIX6 [1] was 11.3 upbm affinity estimate (log intensity, higher = more binding, comparable within an allelic series); with SIX6 [2], 10.6 upbm affinity estimate (log intensity, higher = more binding, comparable within an allelic series); with SIX6 [3], 11.1 upbm affinity estimate (log intensity, higher = more binding, comparable within an allelic series); with SIX6 [4] it was 10 upbm affinity estimate (log intensity, higher = more binding, comparable within an allelic series); with SIX6 [5], 10.8 upbm affinity estimate (log intensity, higher = more binding, comparable within an allelic series); in the experiment with SIX6 [6], 11 upbm affinity estimate (log intensity, higher = more binding, comparable within an allelic series). Further, the binding signal was 10.4 upbm affinity estimate (log intensity, higher = more binding, comparable within an allelic series) with SIX6 [7]; 11.3 upbm affinity estimate (log intensity, higher = more binding, comparable within an allelic series) with SIX6 [8]; 11.3 upbm affinity estimate (log intensity, higher = more binding, comparable within an allelic series) with SIX6 [9]; 11.2 upbm affinity estimate (log intensity, higher = more binding, comparable within an allelic series) with SIX6 [10]; 11.1 upbm affinity estimate (log intensity, higher = more binding, comparable within an allelic series) with SIX6 [11]; 11 upbm affinity estimate (log intensity, higher = more binding, comparable within an allelic series) with SIX6 [12]. Besides, the binding signal with SIX6 [13] was 11 upbm affinity estimate (log intensity, higher = more binding, comparable within an allelic series).
